In PubChem BioAssay (EPA / NIEHS) one finds AC50 and outcome data, which are given here for eleven compounds.

Experiment [1] has as its system guinea pig Dopamine Transporter (DAT), gene 100714898. In words: NVS_TR_gDAT: NovaScreen (NVS) Transporter Assay for guinea pig Dopamine Transporter (DAT) (AID 2283369).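 Also: active compounds lower bound radioligand signal relative to DMSO.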 The gist of the method:
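Guinea pig striatal membranes; radioligand displacement measured by filter-based scintillation counting 2 h after dosing. Initial duplicate screen at 25 uM, then concentration-response up to 50 uM for hits; loss of signal versus DMSO baseline.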

Experiment [2] addresses Peroxisome proliferator-activated receptor gamma (Homo sapiens) (UniProt P37231). Description: NVS_NR_hPPARg: NovaScreen (NVS) Nuclear Receptor Binding Assay for human Peroxisome Proliferator-activated Receptor gamma (PPARg) (AID 2283370). The gist of the method:
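Cell-free binding to extracted PPARg protein, read by fluorescence polarization 2 h after dosing; loss of signal relative to DMSO baseline marks displacement. Primary screen in duplicate at 25 uM, actives retested in concentration series.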

Experiment [3] concerns the target human Dopamine Transporter (DAT), SLC6A3 (gene 6531) (UniProt Q01959). In words: NVS_TR_hDAT: NovaScreen (NVS) Transporter Assay for human Dopamine Transporter (DAT) (AID 2283374).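 Also: activity means loss of bound radioligand signal relative to DMSO.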 The essentials:
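Extracted human SLC6A3 protein incubated 1 h with radioligand and test chemical; bound fraction separated on filters and counted. Single 25 uM duplicate screen preceded concentration-response follow-up; positive and negative controls on every plate.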

For experiment [4], the target named is Nuclear receptor subfamily 1 group I member 2 (Homo sapiens) (UniProt O75469). Description: NVS_NR_hPXR: NovaScreen (NVS) Nuclear Receptor Binding Assay for human Pregnane X Receptor (PXR) (AID 2283365).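 Also: a drop in FRET signal versus DMSO baseline means the compound binds.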 The essentials: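 Cell-free binding assay with extracted human PXR protein, read by TR-FRET 2 h after dosing; loss of signal relative to DMSO baseline indicates binding. Primary screen at 25 uM in duplicate, actives retested in concentration series.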

The target in experiment [5] is Glucocorticoid receptor (Homo sapiens) (UniProt P04150). In words: NVS_NR_hGR: NovaScreen (NVS) Nuclear Receptor Binding Assay for human Glucocorticoid Receptor (GR) (AID 2283363).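 Also: activity is loss of specific radioligand binding signal relative to DMSO.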 The essentials:
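Single-readout cell-free binding: radioligand plus extracted receptor, 16-hour dosing, filter radiodetection; 25 uM duplicate primary, concentration series secondary.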

Experiment [6] concerns the target human Adenosine Transporter (Adot), SLC29A1 (gene 2030) (UniProt Q99808). In words: NVS_TR_hAdoT: NovaScreen (NVS) Transporter Assay for human Adenosine Transporter (Adot) (AID 2283368). The essentials: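 Binding displacement on U937 extracted protein, read 1 h post-dose by filtration and scintillation counting. Primary duplicate test at 25 uM, then singleton concentration series with 50 uM top; DMSO baseline.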

Experiment [7] addresses guinea pig Sigma Receptor, Non-selective Binding, SIGMAR1 (gene 100135589) (UniProt Q60492). Description: NVS_OR_gSIGMA_NonSelective: NovaScreen (NVS) Nuclear Receptor Binding Assay for guinea pig Sigma Receptor, Non-selective Binding (AID 2283367). The essentials: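 Test chemicals were screened in duplicate at 25 uM, then in concentration series if active, against radioligand binding to guinea pig brain membranes; filtration and scintillation counting at 1 h measured remaining bound ligand.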

Experiment [8] addresses human Serotonin Transporter (SERT), SLC6A4 (gene 6532) (UniProt P31645). In words: NVS_TR_hSERT: NovaScreen (NVS) Transporter Assay for human Serotonin Transporter (SERT) (AID 2283372). The gist of the method: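 Human platelet membrane preparation; displacement of radioligand from serotonin transporter measured after 1 h by filtration and scintillation counting. Single 25 uM duplicate screen, then concentration series for actives, with DMSO as negative baseline.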

Records with an inconclusive call do not appear. Active and inactive are the calls of the source. The calls were made as follows: active = hit-call score of the fitted dose curve at least 0.9, where 1 is the maximum; inconclusive = response in the unintended direction; inactive = score below 0.9.

human Dopamine Transporter (DAT), SLC6A3 (gene 6531), sequence (Q01959 whole entry, looked up): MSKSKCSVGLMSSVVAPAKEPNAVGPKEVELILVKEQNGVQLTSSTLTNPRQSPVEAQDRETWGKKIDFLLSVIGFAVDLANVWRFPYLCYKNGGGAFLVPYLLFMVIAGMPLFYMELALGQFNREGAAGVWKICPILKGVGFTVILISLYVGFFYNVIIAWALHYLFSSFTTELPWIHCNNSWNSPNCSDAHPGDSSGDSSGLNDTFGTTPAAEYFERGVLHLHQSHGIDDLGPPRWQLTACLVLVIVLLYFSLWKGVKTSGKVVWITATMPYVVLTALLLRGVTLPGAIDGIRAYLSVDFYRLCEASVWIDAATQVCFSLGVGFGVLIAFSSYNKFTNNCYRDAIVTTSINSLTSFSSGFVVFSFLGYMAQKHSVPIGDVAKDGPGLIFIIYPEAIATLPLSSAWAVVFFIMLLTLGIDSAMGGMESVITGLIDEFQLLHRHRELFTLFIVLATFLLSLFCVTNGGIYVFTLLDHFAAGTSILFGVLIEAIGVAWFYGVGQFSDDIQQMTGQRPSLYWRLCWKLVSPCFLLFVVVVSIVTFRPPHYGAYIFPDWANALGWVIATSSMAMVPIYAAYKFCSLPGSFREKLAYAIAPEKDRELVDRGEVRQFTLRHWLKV
guinea pig Sigma Receptor, Non-selective Binding, SIGMAR1 (gene 100135589), sequence (Q60492 whole entry, looked up): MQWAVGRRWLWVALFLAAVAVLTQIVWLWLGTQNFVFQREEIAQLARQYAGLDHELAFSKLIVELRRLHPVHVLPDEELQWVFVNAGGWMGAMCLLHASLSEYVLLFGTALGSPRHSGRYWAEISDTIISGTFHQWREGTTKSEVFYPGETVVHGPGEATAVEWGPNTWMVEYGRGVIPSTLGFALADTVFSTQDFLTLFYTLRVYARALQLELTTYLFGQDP
Peroxisome proliferator-activated receptor gamma (Homo sapiens), sequence (P37231 whole entry, looked up): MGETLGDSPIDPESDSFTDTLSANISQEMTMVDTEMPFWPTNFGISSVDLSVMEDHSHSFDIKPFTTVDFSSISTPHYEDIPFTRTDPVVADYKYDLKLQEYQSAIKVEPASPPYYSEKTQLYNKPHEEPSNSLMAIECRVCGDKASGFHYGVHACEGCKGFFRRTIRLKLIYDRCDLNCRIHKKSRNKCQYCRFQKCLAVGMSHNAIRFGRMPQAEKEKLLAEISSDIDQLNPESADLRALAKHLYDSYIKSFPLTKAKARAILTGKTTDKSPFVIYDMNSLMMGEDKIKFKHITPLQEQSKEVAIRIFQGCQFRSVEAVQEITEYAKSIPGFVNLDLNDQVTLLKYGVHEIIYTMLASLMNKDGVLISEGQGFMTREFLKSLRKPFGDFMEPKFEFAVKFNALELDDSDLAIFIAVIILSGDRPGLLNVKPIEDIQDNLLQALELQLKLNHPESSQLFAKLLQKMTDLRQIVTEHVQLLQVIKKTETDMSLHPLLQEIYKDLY
Nuclear receptor subfamily 1 group I member 2 (Homo sapiens), sequence (O75469 whole entry, looked up): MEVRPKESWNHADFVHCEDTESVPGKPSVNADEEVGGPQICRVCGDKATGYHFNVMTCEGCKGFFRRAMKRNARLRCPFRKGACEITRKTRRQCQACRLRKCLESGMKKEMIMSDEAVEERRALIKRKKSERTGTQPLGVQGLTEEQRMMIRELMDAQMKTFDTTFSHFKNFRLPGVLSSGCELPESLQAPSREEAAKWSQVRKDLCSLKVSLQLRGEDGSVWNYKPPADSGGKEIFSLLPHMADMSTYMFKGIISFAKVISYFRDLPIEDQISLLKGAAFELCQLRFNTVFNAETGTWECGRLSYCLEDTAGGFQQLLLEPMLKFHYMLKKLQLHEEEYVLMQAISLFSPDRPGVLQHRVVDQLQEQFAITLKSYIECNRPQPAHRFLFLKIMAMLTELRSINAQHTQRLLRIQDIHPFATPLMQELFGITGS
human Serotonin Transporter (SERT), SLC6A4 (gene 6532), sequence (P31645 whole entry, looked up): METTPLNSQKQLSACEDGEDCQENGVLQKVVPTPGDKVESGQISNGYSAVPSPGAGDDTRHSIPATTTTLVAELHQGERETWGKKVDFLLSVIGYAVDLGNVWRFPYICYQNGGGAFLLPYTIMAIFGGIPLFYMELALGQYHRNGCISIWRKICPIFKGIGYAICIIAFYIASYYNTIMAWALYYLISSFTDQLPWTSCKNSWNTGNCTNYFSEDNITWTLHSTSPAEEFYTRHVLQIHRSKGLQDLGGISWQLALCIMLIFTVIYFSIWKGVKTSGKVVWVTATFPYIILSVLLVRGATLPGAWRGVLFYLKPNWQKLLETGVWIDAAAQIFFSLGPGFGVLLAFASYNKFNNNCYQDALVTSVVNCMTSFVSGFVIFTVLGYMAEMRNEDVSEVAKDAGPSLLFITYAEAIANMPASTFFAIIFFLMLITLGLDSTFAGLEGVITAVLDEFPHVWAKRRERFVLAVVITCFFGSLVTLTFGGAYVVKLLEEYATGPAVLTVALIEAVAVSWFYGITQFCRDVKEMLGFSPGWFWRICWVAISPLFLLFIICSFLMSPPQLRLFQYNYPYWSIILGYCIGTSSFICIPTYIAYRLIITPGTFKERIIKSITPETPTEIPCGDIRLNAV
human Adenosine Transporter (Adot), SLC29A1 (gene 2030), sequence (Q99808 whole entry, looked up): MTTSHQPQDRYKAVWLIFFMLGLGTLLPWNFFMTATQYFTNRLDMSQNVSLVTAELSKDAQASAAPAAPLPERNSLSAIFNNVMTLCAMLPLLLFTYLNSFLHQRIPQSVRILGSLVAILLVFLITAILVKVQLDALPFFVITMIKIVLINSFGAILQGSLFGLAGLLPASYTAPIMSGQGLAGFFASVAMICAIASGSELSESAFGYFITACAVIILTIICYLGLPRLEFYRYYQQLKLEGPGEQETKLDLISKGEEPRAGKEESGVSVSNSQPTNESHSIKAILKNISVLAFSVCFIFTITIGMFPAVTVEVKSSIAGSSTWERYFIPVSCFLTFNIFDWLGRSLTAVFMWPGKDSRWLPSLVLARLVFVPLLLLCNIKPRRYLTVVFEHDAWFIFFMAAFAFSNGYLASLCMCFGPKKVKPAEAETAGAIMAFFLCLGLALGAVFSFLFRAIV
Glucocorticoid receptor (Homo sapiens), sequence (P04150 whole entry, looked up): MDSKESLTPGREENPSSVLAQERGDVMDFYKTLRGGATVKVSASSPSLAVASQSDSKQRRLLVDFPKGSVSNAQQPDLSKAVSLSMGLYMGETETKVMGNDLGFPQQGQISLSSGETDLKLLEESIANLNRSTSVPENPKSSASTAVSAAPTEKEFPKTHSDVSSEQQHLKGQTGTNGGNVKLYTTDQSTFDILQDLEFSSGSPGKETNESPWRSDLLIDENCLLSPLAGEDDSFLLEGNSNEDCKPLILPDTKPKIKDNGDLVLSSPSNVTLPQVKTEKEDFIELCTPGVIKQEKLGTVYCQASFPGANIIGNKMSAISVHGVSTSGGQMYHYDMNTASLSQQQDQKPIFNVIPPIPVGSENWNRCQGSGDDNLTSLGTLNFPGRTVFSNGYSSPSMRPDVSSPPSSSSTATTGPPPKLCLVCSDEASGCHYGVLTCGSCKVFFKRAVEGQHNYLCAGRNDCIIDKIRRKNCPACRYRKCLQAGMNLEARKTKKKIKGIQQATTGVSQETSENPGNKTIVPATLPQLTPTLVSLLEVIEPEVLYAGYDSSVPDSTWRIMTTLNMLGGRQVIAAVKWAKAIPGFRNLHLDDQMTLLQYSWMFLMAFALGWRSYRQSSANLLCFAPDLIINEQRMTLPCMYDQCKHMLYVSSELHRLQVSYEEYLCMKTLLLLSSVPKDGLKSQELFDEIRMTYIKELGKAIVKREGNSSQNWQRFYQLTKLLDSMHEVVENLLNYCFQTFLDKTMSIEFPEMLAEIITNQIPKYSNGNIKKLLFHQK

What is called AC50 is the concentration giving half of the maximal activity seen. Take `Nc1ccc(N=Nc2ccccc2)cc1`: the AC50 in experiment [1] is 15 µM (active); in experiment [3], 2.24 µM (active). For the same compound, the result in experiment [2] was inactive.
Consider `CC(C)(C)OOC(=O)c1ccccc1`, for which the compound was classed as inactive in experiment [4] and in experiment [2].
As to `c1ccc(N=Nc2ccccc2)cc1`, the result in experiment [2] was inactive.
For the compound `CCCCCCCCn1sccc1=O`, the AC50 in experiment [5] was 7.16 µM (active); in experiment [6], 16.6 µM (active); in experiment [2], 0.693 µM (active). For the same compound, the compound was called inactive in experiment [3].
`CS(=O)(=O)NC(=O)c1cc(Oc2ccc(C(F)(F)F)cc2Cl)ccc1[N+](=O)[O-]`: in experiment [2], the result was inactive.
For `C=CCc1ccc2c(c1)OCO2`, in experiment [7], the AC50 is 11.6 µM (active).
On to `CCCCOC(=O)c1ccccc1C(=O)OCc1ccccc1`, for which the outcome in experiment [7] and in experiment [2] was inactive.
With `C[N+](C)(C)CC1CO1` (stereo not given), the compound was called inactive in experiment [4].
On to `CC(C)(C)C(O)(CCc1ccc(Cl)cc1)Cn1cncn1` (stereo not given), for which, in experiment [7], the outcome was inactive. For the same compound, the AC50 in experiment [1] is 8.79 µM (active); in experiment [3] it was 4.04 µM (active).
For the compound `O=Cc1ccco1`, the outcome in experiment [8] was inactive.
For the compound `N#CC(Br)(Br)C(N)=O`, in experiment [7], the call was inactive.
